Test results taken from ChEMBL document CHEMBL3433997, “St. Jude Leishmania screening dataset” (2016).

Key:
Type in all cases: functional
[1] = target: Solute carrier family 2, facilitated glucose transporter member 1 (Homo sapiens) (UniProt P11166); assay: ST_JUDE_LEISH: Cytotoxicity at 2uM final concentration against transgenic Leishmania Mexicana promastigotes LmGLUT1 that are glucose transport deficient and complemented with the human glucose transporter GLUT1. Activity is measured by DNA content using SYBR green in vitro
[2] = target: Hexose transporter 1 (Plasmodium falciparum) (UniProt O97467); assay: ST_JUDE_LEISH: Cytotoxicity at 2uM final concentration against transgenic Leishmania Mexicana promastigotes LmPfHT that are glucose transport deficient and complemented with the Plasmodium falciparum hexose transporter. Activity is measured by DNA content using SYBR green in vitro
[3] = target: Glucose transporter (Leishmania mexicana) (UniProt O61059); assay: ST_JUDE_LEISH: Cytotoxicity at 2uM final concentration against transgenic Leishmania Mexicana promastigotes LmGT2 that are glucose transport deficient and complemented with the L. Mexicana glucose transporter 2. Activity is measured by DNA content using SYBR green in vitro

Solute carrier family 2, facilitated glucose transporter member 1 (Homo sapiens), sequence (P11166 whole entry): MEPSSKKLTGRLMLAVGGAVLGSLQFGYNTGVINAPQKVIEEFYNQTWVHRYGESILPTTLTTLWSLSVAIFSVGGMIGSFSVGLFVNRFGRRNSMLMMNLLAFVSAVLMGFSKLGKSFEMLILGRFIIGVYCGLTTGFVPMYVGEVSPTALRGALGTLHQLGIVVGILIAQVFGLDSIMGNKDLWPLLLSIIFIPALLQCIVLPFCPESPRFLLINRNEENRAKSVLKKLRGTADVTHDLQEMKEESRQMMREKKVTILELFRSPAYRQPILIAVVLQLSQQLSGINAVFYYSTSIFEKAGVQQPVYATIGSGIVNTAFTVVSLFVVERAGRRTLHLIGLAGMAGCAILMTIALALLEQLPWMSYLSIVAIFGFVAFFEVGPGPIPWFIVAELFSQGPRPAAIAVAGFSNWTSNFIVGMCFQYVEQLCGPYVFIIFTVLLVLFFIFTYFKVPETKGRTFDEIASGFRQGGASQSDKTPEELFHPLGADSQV

Structure (SMILES) | inhibition [1] [%] | inhibition [2] [%] | inhibition [3] [%]
COc1cc2nc(NCCc3ccccc3)nc(NCc3cnn(C)c3C)c2cc1OC | 9.47 | 8.36 | 7.1
Oc1ccc2[nH]c(-c3cccs3)nc2c1CN1CCC(O)(c2ccccc2)CC1 | 10.6 | 5.23 | 9.03
COc1cccc(-c2cnc(N)c(-c3nc4ccc(F)cc4[nH]3)c2)c1 | 5.87 | 7.53 | 4.49
COc1ccc2nc3cc(Cl)ccc3c(NCCO)c2c1 | 2.8 | -1.06 | 2.4
